# According to publication PMC5540273 (PLoS ONE, 2017):
# Experiments:
# Conditions in all cases: concentration: 1 μM,replicates: in singlicate; n = 1
# WNK1 = system: WNK1
# WNK2 = system: WNK2
# WNK3 = system: WNK3
# WNK4 = system: WNK4
# YANK1 = system: T1, YANK1
# T1 construct: gene STK32A
# YANK2 = system: T2, YANK2
# T2 construct: gene STK32B
# YANK3 = system: T3, YANK3
# T3 construct: gene STK32C
# YES = system: T4, YES
# T4 construct: gene YES1
# YSK1 = system: T5, YSK1
# T5 construct: gene STK25
# YSK4 = system: T6, YSK4
# T6 construct: gene MAP3K19
# 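Further: KINOMEscan kinase panel screen.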
Structure (SMILES),%Inh (WNK1) [%],%Inh (WNK2) [%],%Inh (WNK3) [%],%Inh (WNK4) [%],%Inh (YANK1) [%],%Inh (YANK2) [%],%Inh (YANK3) [%],%Inh (YES) [%],%Inh (YSK1) [%],%Inh (YSK4) [%]
CCNCC(Cc1ccccc1)NC(=O)c1cc(Br)c(-c2ccnc3[nH]ccc23)s1.Cl.Cl (stereo not shown) [GSK1383280],0,0,9,28,23,0,11,19,18,92.5
CCN1CCN(CCCC(=O)Nc2n[nH]c3nc(-c4ccc(O)cc4)c(Br)cc23)CC1 [SB-731579],0,0,0,0,0,0,0,0,0,85
O=C(Nc1cccc(C(F)(F)F)c1)c1cccc(Oc2ccc3nccn3n2)c1,16,0,26,15,0,0,30,0,0,77
CS(=O)c1ccc(-c2coc3ccc(-c4n[nH]c(=O)o4)cc23)cc1 (stereo not shown),0,0,0,0,9,10,0,0,7,55
N#Cc1cccc(C(=O)NC2CCN(c3ccnc(Nc4ccc(F)cc4)n3)C2)c1 (stereo not shown) [GSK1379708],0,0,12,76,2,0,10,0,0,16
NC(=O)Nc1sc(-c2ccc(F)cc2)cc1C(N)=O [GW789449],0,0,2,0,4,0,0,0,0,82
Cl.Cl.NC[C@H](CC1CCCCC1)NC(=O)c1ccc(-c2ccnc3[nH]ccc23)s1 [GSK1581428],0,0,0,7,68,43,35,5,0,99.7
Cn1ccc2ncnc(Oc3ccc(NC(=O)Nc4cc(C(C)(C)C)on4)c(Cl)c3)c21,0,20,0,0,0,5,0,3,0,99.5
Cc1n[nH]c2cc(Nc3ccnc(Nc4cccc(CN5CCOCC5)c4)n3)ccc12 [GW682569],8,19,21,32,9,0,3,22,10,90
CSc1nccc(-c2c(-c3ccc(F)cc3)ncn2CCCN2CCOCC2)n1.Cl [SB-217146],21,0,0,0,0,0,0,0,0,25
Cn1ccc2ncnc(Oc3ccc(NC(=O)Nc4cncc(C(F)(F)F)c4)c(Cl)c3)c21,0,0,0,0,0,2,25,0,0,17
Cn1cc(-c2cccc3c(N)c(C(N)=O)nnc23)cn1,11,0,0,0,30,0,0,0,5,94.4
COc1cccc(C2=C(Nc3cccc(Cl)c3)C(=O)NC2=O)c1 [SB-341556],20,29,19,0,5,0,11,17,0,38
Cn1ccc2ncnc(Oc3ccc(NC(=O)Nc4cccc(C(F)(F)F)c4)c(Cl)c3)c21,0,0,0,0,0,0,13,0,0,77
Cc1ccn2nc(-c3ccc(F)cc3)c(-c3ccncc3)c2c1.Cl [GW457859],0,5,30,55,91.9,13,0,5,15,0
COc1cccc(OC)c1C(=O)Nc1cccc(-c2nn3ccccc3c2-c2ccnc(Nc3cccc(F)c3)n2)c1 [GSK361065],0,0,0,0,0,11,0,36,1,0
Cc1ccc(C(=O)Nc2ccc(Oc3ccc4nc(NC(=O)C5CC5)cn4c3)c(F)c2)c(=O)n1-c1ccccc1,0,0,0,0,0,0,0,71,0,0
CC(=O)Nc1ccc(-c2cc3ncnc(SCC(=O)O)c3s2)cc1,2,0,0,2,0,0,26,0,11,50
CC(C)S(=O)(=O)N1CCN(Cc2ccc3c(c2)nc(NC(=O)c2ccsc2)n3C[C@H](O)c2ccccc2)CC1 [GW635815],3,0,18,0,1,0,5,86,0,90.6
Cn1ccc2ncnc(Oc3ccc(NC(=O)Nc4ccnc(C(F)(F)F)c4)c(Cl)c3)c21,0,0,0,0,0,0,0,0,0,14
OCCn1cc(-c2cnc3nnn(Cc4ccc5ncccc5c4)c3n2)cn1,0,0,0,0,3,0,0,0,0,0
C[C@@H](Oc1cc(-n2cnc3ccc(-c4ccncc4)cc32)sc1C(N)=O)c1ccccc1Cl [GSK483724],46,63,79,51,18,1,28,16,2,68
C[C@@H](Oc1cc(-n2cnc3cc(-c4cnn(C)c4)ccc32)sc1C(N)=O)c1ccccc1Cl [GSK580432],62,91.4,97.4,33,25,0,13,73,31,97.8

Structure (SMILES),%Inh (WNK1) [%],%Inh (WNK2) [%],%Inh (WNK3) [%],%Inh (WNK4) [%],%Inh (YANK1) [%],%Inh (YANK2) [%],%Inh (YANK3) [%],%Inh (YES) [%],%Inh (YSK1) [%],%Inh (YSK4) [%]
Cl.Nc1n[nH]c2cc(-c3ccccn3)ccc12 [GSK2189892],0,5,0,0,2,0,0,7,8,5
O=C(Nc1ccccc1)c1cccc(Oc2ccc3nccn3n2)c1,4,3,8,36,0,0,0,0,0,12
COc1cc2c(Nc3ccc(NC(=O)c4ccccc4)cc3)ncnc2cc1OCCCN1CCOCC1 [GSK301329],1,31,12,0,14,0,10,46,6,12
C[C@@H]1CNc2c(sc3ccc4nc(-c5ccncc5)ccc4c23)C(=O)N1,0,0,0,0,21,0,17,0,0,56
CN(c1ccccc1CNc1nc(Nc2ccc3c(c2)CC(=O)N3)ncc1C(F)(F)F)S(C)(=O)=O,0,0,0,0,11,0,0,29,11,91.4
COC(=O)c1cccc(NC(=O)NC2CCN(c3ccnc(Nc4cc(OC)c(OC)c(OC)c4)n3)C2)c1 (stereo not shown) [GSK1379767],0,24,49,39,12,0,0,0,16,0
FC(F)(F)c1cc(Br)cc(Nc2nccc(-c3cnn4ncccc34)n2)c1 [GW810578],14,25,0,0,0,0,25,0,0,64
Cn1ccc2ncnc(Oc3ccc(NC(=O)Nc4cnn(C(C)(C)C)c4)c(Cl)c3)c21,62,0,0,3,1,11,9,0,8,34
Cc1cccc(-c2nc(Nc3ccncc3)c3sccc3n2)n1 [GW869641],27,0,21,17,20,14,0,0,0,41
O=C(Nc1cccc(Oc2ccc3nccn3n2)c1)Nc1cccc(C(F)(F)F)c1,0,0,0,20,0,0,0,0,0,96.1
C[C@@H]1CNc2c(sc3ccc4nc(-c5ccc(O)cc5)ccc4c23)C(=O)N1,0,2,0,11,0,9,1,0,0,46
CS(=O)(=O)c1cccc(CNc2nc(Nc3ccc4c(c3)[C@@H]3C[C@@H]4CNC3=O)ncc2C(F)(F)F)c1,0,0,0,0,0,0,0,0,0,98.5
CN1CCN(CCCNc2nccc(-c3c(-c4ccc(F)cc4)nn4cc(C(N)=O)ccc34)n2)CC1 [GW622475],9,8,20,14,20,17,16,24,22,14
CCOC(=O)N1CCC(n2cnc(-c3ccc(F)cc3)c2-c2ccnc(N)n2)CC1 [SB-219952],28,72,45,0,15,15,0,10,0,9
CCn1c(-c2nonc2N)nc2cncc(CNC3CCNCC3)c21.Cl [SB-747651],14,0,34,21,3,0,40,11,0,87
COC(=O)c1cccc(NC(=O)NC2CCN(c3ccnc(NCc4ccc(F)cc4)n3)CC2)c1 [GSK1379860],10,9,18,31,0,0,0,8,0,9
Cl.c1ccc(Oc2ccc(Nc3ccnc4cc(-c5ccc(CN6CCNCC6)o5)ccc34)cc2)nc1 [GW567142],0,16,11,0,0,0,0,70,22,30
Cn1ccc2ncnc(Oc3ccc(NC(=O)Nc4cccc(C(F)(F)F)c4)c(F)c3)c21,0,0,0,7,0,0,1,0,0,68
Cc1nnc(-c2ccc3occ(-c4ccc(S(C)=O)cc4)c3n2)o1 (stereo not shown),0,0,0,0,0,0,16,0,7,0
Cc1cccc2c(-c3ccncc3)c(-c3ccc(F)cc3)nn12.Cl [GW461487],0,0,13,0,27,8,22,11,11,0
CC(C)c1nc(-c2cccc(NS(=O)(=O)c3ccccc3)c2)c(-c2ccnc(Nc3ccc4c(c3)CN(C)CC4)n2)s1 [GSK1649598],8,0,12,0,20,28,11,99.7,56,55
COc1cc(Nc2nccc(N3CCC(NC(=O)c4cccc(C#N)c4)C3)n2)cc(OC)c1OC (stereo not shown) [GSK1379751],13,19,37,39,0,0,0,20,3,39
COc1cc2ncn(-c3cc(OCC4CCCCC4)c(C(N)=O)s3)c2cc1OC [GSK204559],0,0,0,0,0,8,6,4,24,35

Structure (SMILES),%Inh (WNK1) [%],%Inh (WNK2) [%],%Inh (WNK3) [%],%Inh (WNK4) [%],%Inh (YANK1) [%],%Inh (YANK2) [%],%Inh (YANK3) [%],%Inh (YES) [%],%Inh (YSK1) [%],%Inh (YSK4) [%]
CN1CCN(CCNc2nc3cc(Oc4ccc(NC(=O)Nc5cc(C(F)(F)F)ccc5F)cc4)ccc3[nH]2)CC1.Cl.Cl [GW768504],0,0,0,0,0,0,4,0,9,10
CN(c1ccc2c(c1)nc(NCc1ccc(F)cc1)n2C)c1ccnc(Nc2ccc(CS(C)(=O)=O)cc2)n1.Cl [GW813244],17,3,13,0,0,0,0,7,4,99.3
COc1ccc(Nc2nccc(N3CCC(NC(=O)c4cccc(C#N)c4)C3)n2)cc1 (stereo not shown) [GSK1379730],2,5,18,0,0,0,0,15,0,0
Cc1ccc(Nc2ccnc(Nc3ccc4c(c3)CS(=O)(=O)C4)n2)cc1O.Cl [GW579362],0,33,33,9,26,0,0,81,39,99.1
CN(c1cccc(CNc2nc(Nc3ccc4c(c3)CC(=O)N4)ncc2C(F)(F)F)c1)S(C)(=O)=O,0,0,0,0,0,0,0,3,0,96.8
O=C(NOCC1CC1)c1cc(Br)c(F)c(F)c1Nc1ccc(I)cc1Cl,0,0,0,16,0,0,2,0,0,0
CCn1c(-c2nonc2N)nc2cncc(Br)c21 [SB-738004],0,8,31,39,0,7,8,0,0,99.7
COc1cc2nccc(Nc3ccc(Oc4ccccc4)cc3)c2cc1OC.Cl [GI261656],0,0,42,28,7,0,0,79,0,0
O=C(Nc1ccc(Oc2ccc3nc(NC(=O)C4CC4)cn3n2)c(F)c1)c1cccn(-c2ccccc2)c1=O,0,0,0,0,0,0,37,45,0,0
COC(=O)Nc1nc2cc(Oc3ccc(NC(=O)Nc4cc(C(F)(F)F)ccc4Cl)cc3)ccc2[nH]1.Cl [GW697465],8,11,49,48,0,0,13,29,4,84
O=C(NCC1CC1)c1ccc(-c2cc(C(=O)NC3CC3)ccc2F)cc1 [GW810445],0,24,11,10,0,0,0,0,3,6
NC(=O)c1ccc(-c2cc3ncnc(SCC(=O)O)c3s2)cc1,0,0,0,0,0,0,0,0,0,63
C[C@@H](Oc1cc(-n2cnc3cc(-c4ccncc4)ccc32)sc1C(N)=O)c1ccccc1Cl [GSK479719],32,76,90.2,2,7,0,26,44,0,97.5
COc1cccc(CNC(=O)NC2CCN(c3ccnc(Nc4cc(OC)c(OC)c(OC)c4)n3)C2)c1 (stereo not shown) [GSK1379765],4,33,34,43,0,0,7,7,0,37
c1ccc(Oc2ccc(Nc3ccnc4ccc(-c5ccccn5)cc34)cc2)cc1 [GW407034],20,25,20,51,12,0,30,55,0,7
C[C@@H]1CCN(C(=O)N2CCCC2)C[C@@H]1N(C)c1ncnc2[nH]ccc12,6,45,0,0,15,0,0,0,0,82
CCCC(=O)Nc1n[nH]c2ncccc12 [SB-601436],0,0,0,14,0,0,0,0,0,0
CC(=O)c1c(-c2ccncc2)[nH]c(-c2ccncc2)c1C [GW493036],14,0,50,62,0,0,9,17,0,78
O=C1NCCc2[nH]c(-c3ccncc3)cc21,0,26,0,22,0,0,6,0,0,99.4
CC(=O)Nc1nc2cnc(Nc3cc(NC(=O)c4cccc(CC(C)(C)C#N)c4)ccc3C)nc2s1,0,47,0,26,1,12,9,17,0,40
Cc1ccc(CC(=O)N2CCc3cc(-c4cn(C)c5ncnc(N)c45)ccc32)cc1 [GSK2634758],12,0,53,17,15,0,10,25,26,50
